Assay [1] is described as follows: inhibitors of TNFa-induced NFkB p65 translocation, primary screen, imaging, HUVEC, MLSMR starter and 10KST1 sets (AID 438;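 active means inhibition above 20% together with a positive visual image hit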;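 further: compound added about 3h40 before a 20 min TNFalpha stimulation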;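 on inhibition: signal is the nuclear over cytoplasmic p65 intensity ratio per well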). The settings on record: HUVEC TNFa-induced p65 nuclear translocation; cell count: measured here: nuclei count (cytotoxicity indicator), at 2.08 µM; inhibition: at 2 µM, stronger effect = higher value, 0% TNFa-plus-vehicle, 100% no-TNFa wells.
Assay [2] can be described thus: inhibitors of mutant huntingtin aggregation, primary screen, imaging, exon1htt(103Q)mCFP cells, high-content imaging (AID 483;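 active means visual image review flags a hit and inhibition of aggregation exceeds 20%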;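 further: compound exposure lasted 3 days before fixation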;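 on nuclei count: percent of the per-plate median nuclei count of sample wells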). The settings on record: exon1htt(103Q)mCFP cell line, aggregate imaging, at 2 µM; inhibition of aggregation: stronger effect = higher value; nuclei count: measured here: cell count, toxicity.
Assay [3] can be described thus: inhibitors of E-selectin induction by TNFa, primary screen, imaging, HUVEC, immunofluorescence, MLSMR starter and 10KST1 sets (AID 487;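 active means visually confirmed hit in the image check and inhibition above 20%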;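 on inhibition: signal is fraction of cell area covered by stained E-selectin grains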;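 on nuclei count: 100% = median nuclei count of all wells on the same plate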). The settings on record: HUVEC TNFalpha-induced E-selectin immunofluorescence imaging, at 2 µM; inhibition: stronger effect = higher value; nuclei count: measured here: cell number, toxicity.
In assay [4] the target is Voltage-gated potassium channel subunit beta-2 (Rattus norvegicus) (UniProt P62483). The experiment in a line: KvBeta enzyme negative modulators, primary screen, biochemical, NADPH fluorescence (AID 622).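 Further: slope of raw intensity against log time taken from 70 to 1610 s.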 Particulars: recombinant KvBeta, 4-cyanobenzaldehyde reduction, at 10 µM, stronger effect = higher value.
Voltage-gated potassium channel subunit beta-2 (Rattus norvegicus), sequence (P62483 whole entry, looked up): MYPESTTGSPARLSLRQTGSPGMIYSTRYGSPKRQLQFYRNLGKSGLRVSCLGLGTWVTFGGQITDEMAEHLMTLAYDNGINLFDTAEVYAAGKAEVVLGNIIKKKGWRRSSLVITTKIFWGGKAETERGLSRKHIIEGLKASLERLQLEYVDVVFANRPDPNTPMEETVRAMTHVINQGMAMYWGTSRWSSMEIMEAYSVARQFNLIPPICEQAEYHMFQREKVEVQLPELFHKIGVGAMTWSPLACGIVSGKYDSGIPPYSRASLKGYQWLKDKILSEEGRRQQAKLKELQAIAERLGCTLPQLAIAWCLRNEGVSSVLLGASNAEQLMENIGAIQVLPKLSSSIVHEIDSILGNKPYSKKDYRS
Assay [5] has the same target. Kind of assay: KvBeta positive modulators, primary screen, biochemical, NADPH fluorescence (AID 623;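 active means NADPH fluorescence slope more negative than the mean of all samples by about 3 SD, 99.7% confidence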;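 further: fluorescence intensity change per second fitted from 20 to 320 s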). The settings on record: Recombinant KvBeta, NADPH fluorescence decrease slope, 10 min; at 10 µM; stronger effect = lower value.
Assay [6] deals with Alpha-2C adrenergic receptor (Homo sapiens) (UniProt P18825). Kind of assay: modulators of alpha2C/GIRK thallium flux, primary screen, cell-based, HEK293 alpha2C/GIRK1/2 (AID 624;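 active means fluorescence slope after compound addition differing from the mean of all screened samples at 99.7% confidence, in either direction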;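 further: slope of fluorescence ratio to pre-addition baseline per second over 15 to 24 s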). Particulars: thallium flux BTC fluorescence, at 10 µM, actives lie on both sides.
Alpha-2C adrenergic receptor (Homo sapiens), sequence (P18825 whole entry, looked up): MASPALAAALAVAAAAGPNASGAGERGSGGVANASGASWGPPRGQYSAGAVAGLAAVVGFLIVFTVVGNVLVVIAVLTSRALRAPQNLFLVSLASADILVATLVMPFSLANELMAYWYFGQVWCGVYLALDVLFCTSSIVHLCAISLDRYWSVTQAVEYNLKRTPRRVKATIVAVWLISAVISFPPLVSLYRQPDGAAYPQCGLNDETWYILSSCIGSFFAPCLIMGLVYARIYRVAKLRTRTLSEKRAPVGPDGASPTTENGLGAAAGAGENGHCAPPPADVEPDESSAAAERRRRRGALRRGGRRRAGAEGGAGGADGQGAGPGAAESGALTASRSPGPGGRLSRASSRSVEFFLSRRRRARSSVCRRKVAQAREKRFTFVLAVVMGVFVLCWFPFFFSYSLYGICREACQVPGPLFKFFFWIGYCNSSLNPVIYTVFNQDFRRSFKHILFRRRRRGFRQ
The nature of assay [7]: inhibitors of Sendai virus-induced IRF3 signaling, primary screen, TLR/RLR signaling modifier project, cell-based, Sendai virus stimulus, luciferase, 10K MLSCN set (AID 602276;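 active means inhibition at or above 50% at 10 µM; inactive means inhibition below 50%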;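 further: firefly luciferase from ISG56 promoter only with Renilla not read in this screen; 0% = Sendai virus plus DMSO and 100% = medium plus DMSO without virus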). Particulars: HEK293 RL24 IRF3 luciferase reporter, at 10 µM, stronger effect = higher value. Background: Reporter assays use an easily measured gene product as a stand-in for the process of interest.
Assay [8] in a line: inhibitors of poly I:C-induced TLR3 signaling, primary screen, cell-based, poly I:C stimulus, luciferase, 10K MLSCN set (AID 602277;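 active means inhibition of the reporter signal at or above 50%; inactive means inhibition below 50%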). Particulars: HEK293-TLR3 RL24 IRF3 luciferase reporter, at 10 µM, stronger effect = higher value.

Activity calls are given as the source filed them.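 How the source made its calls, unless noted: active means fluorescence slope higher than the sample average by over 3 SD (cut at about -0.22 in these data, passing the limit was not always enough); inactive means the rest.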

The inhibition is the change of the read-out against control, counted positive when it falls. Regarding `Cc1nc2sc(C(c3cccc(F)c3)N3CCCCC3)c(O)n2n1` (centres undefined), the cell count in assay [1] turned out to be 223. The inhibition in assay [1] is -2.8% (inactive); in assay [3], -5.7% (inactive); in assay [7] it was 1.92% (inactive); in assay [8], 19.2% (inactive). Further, the inhibition of aggregation in assay [2] is -5.5% (inactive). For the same compound, the nuclei count was determined as 95.8% in assay [2] and 120% in assay [3]. In addition, the fluorescence slope in assay [4] was -0.538 (inactive). Besides, the NADPH fluorescence slope in assay [5] is 7.3e-06 (inactive). Further, in assay [6], the slope is 0.00555 (inactive).

Turning to `Cn1c(C(=O)N2CCN(C(=O)c3ccco3)CC2)cc2c(=O)n3ccccc3nc21`, the cell count in assay [1] was 323. Moreover, the inhibition in assay [1] is -3.3% (inactive); in assay [3], -116% (inactive); in assay [7] it was 10.9% (inactive); in assay [8], 18% (inactive). Moreover, in assay [2], the inhibition of aggregation is -13.8% (inactive). Further, the values for the nuclei count in assay [2] and in assay [3] were 111% and 118%, respectively. Further, the fluorescence slope in assay [4] was -0.00798 (active). Further, the NADPH fluorescence slope in assay [5] was 7.5e-06 (inactive). Also, the slope in assay [6] was 0.00582 (inactive).

In the case of `CCOCCCn1c(=S)[nH]c2cc3c(cc2c1=O)OCO3`, the cell count in assay [1] was determined as 453. The inhibition was 3% (inactive) in assay [1], -12.7% (inactive) in assay [3], -16.3% (inactive) in assay [7] and -2.74% (inactive) in assay [8]. Besides, the inhibition of aggregation in assay [2] was -8.1% (inactive). Also, the nuclei count in assay [2] was 92%; in assay [3], 103%. Also, the fluorescence slope in assay [4] is -0.489 (inactive). In assay [5], the NADPH fluorescence slope was -5.9e-05 (inactive). In addition, the slope in assay [6] was 0.00895 (inactive).

As for `Cc1nn(-c2ccc(F)cc2)c2sc(C(=O)N3CCCCCC3)cc12`, the cell count in assay [1] turned out to be 465. Besides, the inhibition in assay [1] was 2% (inactive); in assay [3] it was -38.9% (inactive); in assay [7], -4.92% (inactive); in assay [8], -14.2% (inactive). The inhibition of aggregation in assay [2] is 1.2% (inactive). Also, the nuclei count in assay [2] came out at 83.1%; in assay [3] it was 113%. The fluorescence slope in assay [4] is -0.199 (inactive). Moreover, the NADPH fluorescence slope in assay [5] is -3.1e-05 (inactive). For the same compound, in assay [6], the slope was 0.00645 (inactive).

Consider `Cc1cc(NC(=O)CSc2nc(CCC3CCCC3)nc3ccccc23)no1`, for which the cell count in assay [1] is 400. Besides, the inhibition is 3.5% (inactive) in assay [1], -41% (inactive) in assay [3], 8.39% (inactive) in assay [7] and 27.2% (inactive) in assay [8]. Besides, the inhibition of aggregation in assay [2] is -13.6% (inactive). The nuclei count in assay [2] amounted to 113%; in assay [3], 90%. For the same compound, in assay [4], the fluorescence slope was -0.449 (inactive). Further, the NADPH fluorescence slope in assay [5] is 4e-06 (inactive). In assay [6], the slope was 0.00867 (inactive).

For `CC(=O)Nc1ccc(S(=O)(=O)N2CCN=C2C)cc1`, the cell count in assay [1] is 246. For the same compound, the inhibition in assay [1] is 7.6% (inactive); in assay [3] it was -31.5% (inactive); in assay [7] it was 3.93% (inactive); in assay [8], 19.7% (inactive). Moreover, the inhibition of aggregation in assay [2] is 14.3% (inactive). In addition, the nuclei count in assay [2] came to 86.3%; in assay [3], 83.1%. Besides, in assay [4], the fluorescence slope was -0.62 (inactive). The NADPH fluorescence slope in assay [5] is -1.6e-05 (inactive). Besides, the slope in assay [6] was 0.00377 (inactive).

Take `Cc1nn(-c2ccccc2)c2sc(C(=O)N3CCOCC3)cc12`: in assay [1], the cell count was determined as 536. In addition, the inhibition in assay [1] was -4.4% (inactive); in assay [3], -11.9% (inactive); in assay [7], -21.4% (inactive); in assay [8] it was -21.6% (inactive). Further, the inhibition of aggregation in assay [2] was -1.9% (inactive). Moreover, the nuclei count in assay [2] was 115%; in assay [3], 118%. Besides, in assay [4], the fluorescence slope was -0.398 (inactive). Moreover, the NADPH fluorescence slope in assay [5] was 1.4e-05 (inactive). Moreover, the slope in assay [6] is 0.00676 (inactive).

In the case of `O=C(CNCC1CCCO1)Nc1ccccc1-n1cccc1` (centres undefined), the cell count in assay [1] was 671. Further, the inhibition in assay [1] was -11.4% (inactive); in assay [3] it was -127% (inactive); in assay [7], 2.08% (inactive); in assay [8] it was 15% (inactive). Also, the inhibition of aggregation in assay [2] is 1.7% (inactive). Besides, the nuclei count was found to be 90.8% in assay [2] and 127% in assay [3]. Moreover, the fluorescence slope in assay [4] was -0.291 (inactive). In addition, the NADPH fluorescence slope in assay [5] was -4.7e-05 (inactive). The slope in assay [6] was 0.00473 (inactive).

Regarding `COC(=O)c1cn(NC(=O)c2cccnc2)c(=O)c2ccccc12`, in assay [1], the cell count is 364. For the same compound, the inhibition is 2.5% (inactive) in assay [1], 29.8% (inactive) in assay [3], 10.1% (inactive) in assay [7] and 18.9% (inactive) in assay [8]. Also, the inhibition of aggregation in assay [2] is -32.8% (inactive). For the same compound, the results for the nuclei count in assay [2] and in assay [3] were 112% and 115%, respectively. In addition, the fluorescence slope in assay [4] was -0.538 (inactive). In assay [5], the NADPH fluorescence slope was -6.1e-05 (inactive). For the same compound, the slope in assay [6] was 0.00509 (inactive).

In the case of `Cc1ccc(N2C(=O)c3oc4ccccc4c(=O)c3C2c2cccc(O)c2)nc1` (centres undefined), in assay [1], the cell count was found to be 752. In addition, the inhibition was 6.1% (inactive) in assay [1], -6.3% (inactive) in assay [3], 11% (inactive) in assay [7] and 14.6% (inactive) in assay [8]. The inhibition of aggregation in assay [2] is -1.9% (inactive). In addition, the nuclei count in assay [2] worked out at 64.5%; in assay [3], 66.8%. For the same compound, the fluorescence slope in assay [4] was -0.589 (inactive). The NADPH fluorescence slope in assay [5] was -3.8e-06 (inactive). In addition, the slope in assay [6] is 0.00643 (inactive).

For the compound `Cc1ccccc1NC(=O)CSc1nc(N)c(C#N)c(-c2cccs2)c1C#N`, in assay [1], the cell count is 440. Besides, the inhibition in assay [1] was -0.3% (inactive); in assay [3], -12.2% (inactive); in assay [7], 11.6% (inactive); in assay [8], 14.3% (inactive). Also, the inhibition of aggregation in assay [2] is -16.8% (inactive). Also, the nuclei count in assay [2] is 110%; in assay [3] it was 98.8%. The fluorescence slope in assay [4] was -0.475 (inactive). In addition, the NADPH fluorescence slope in assay [5] is -4.8e-05 (inactive). For the same compound, the slope in assay [6] was 0.00696 (inactive).

For the compound `COc1ccc(C(=O)Nc2ccc(S(=O)(=O)Nc3onc(C)c3C)cc2)cc1`, the cell count in assay [1] is 501. The inhibition in assay [1] was 3.7% (inactive); in assay [3], 16.1% (inactive); in assay [7], 4.94% (inactive); in assay [8] it was 2% (inactive). Further, the inhibition of aggregation in assay [2] was -4.3% (inactive). The nuclei count in assay [2] was determined as 110%; in assay [3], 111%. Moreover, the fluorescence slope in assay [4] was -0.354 (inactive). In addition, the NADPH fluorescence slope in assay [5] was -5.4e-05 (inactive). For the same compound, the slope in assay [6] is 0.00607 (inactive).

Consider `CN(Cc1nc(-c2ccncc2)no1)S(=O)(=O)c1ccc(Cl)cc1`, for which, in assay [1], the cell count turned out to be 601. Besides, the inhibition was -6.4% (inactive) in assay [1], 1% (inactive) in assay [3], -18.2% (inactive) in assay [7] and -26.6% (inactive) in assay [8]. The inhibition of aggregation in assay [2] was -0.9% (inactive). Also, the nuclei count in assay [2] was determined as 88.3%; in assay [3] it was 94.8%. The fluorescence slope in assay [4] was -0.543 (inactive). In assay [5], the NADPH fluorescence slope is 6.1e-06 (inactive). For the same compound, in assay [6], the slope is 0.00478 (inactive).

As to `c1cc(-c2nc3ccccc3o2)nc(-c2nc3ccccc3o2)c1`, the cell count in assay [1] amounted to 426. For the same compound, the inhibition in assay [1] was 17% (inactive); in assay [3] it was 9.6% (inactive); in assay [7] it was 16.6% (inactive); in assay [8], 30.1% (inactive). For the same compound, the inhibition of aggregation in assay [2] is -10.7% (inactive). Also, the nuclei count was determined as 82.8% in assay [2] and 113% in assay [3]. The fluorescence slope in assay [4] was -0.39 (inactive). Moreover, the NADPH fluorescence slope in assay [5] is -5.8e-05 (inactive). The slope in assay [6] is 0.00362 (inactive).
